Data from PubChem BioAssay.
Entries with a potency or affinity are not part of this list. Results filed as inconclusive are left out. Active and inactive are the calls of the source.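 Rule for the calls, unless noted: active = a dose-response fit showing signal loss, with half-maximal concentration no higher than twice the top tested dose; inconclusive = flat fit between 30% and 70% signal loss, or poor fit; inactive = the rest.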

How the values were obtained:
[1] = Cryptococcus neoformans growth inhibition, dose response, Alamar Blue, cherry-picks (AID 686998;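 active = falling signal with fitted half-maximal potency no higher than twice the top valid tested dose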); conditions: 24 h; series mostly up to 35 µM
[2] = inducers of Cryptococcus neoformans cell lysis, dose response, AK release luminescence, cherry-picks (AID 687000;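 active = fitted dose curve reaches 40% lysis signal rise at or below the highest valid concentration tested for that sample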;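 note: luminescent detection of adenylate kinase leaking from lysed yeast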); conditions: C. neoformans lysis, adenylate kinase release luminescence, 4 h, 100% = twice the neutral-control signal; series mostly up to 15 µM
[3] = HepG2 cell cytotoxicity, dose response, cytotoxicity control, cherry-picks, set 2 (AID 687002); conditions: HepG2 viability, ATP luminescence (CellTiter-Glo), 48 h; series mostly up to 26 µM
[4] = HeLa cell cytotoxicity, dose response, cytotoxicity control, ATP luminescence, cherry-pick samples (AID 687004;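 active = a fitted half-maximal concentration no higher than twice the top valid tested dose, with signal falling as cells die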); conditions: HeLa viability, ATP luminescence (CellTiter-Glo), 48 h; series mostly up to 26 µM
[5] = A549 cell cytotoxicity, dose response, cytotoxicity control, plate reader, cherry-pick, antagonist series (AID 743412; call rule not given here); conditions: series mostly up to 26 µM
[6] = HepG2 cell cytotoxicity, dose response, cytotoxicity control, plate reader, cherry-pick, antagonist series (AID 743416; call rule not given here); conditions: series mostly up to 26 µM
[7] = molecular target: Melanocortin receptor 4 (Homo sapiens) (UniProt P32245); test: MC4R antagonists, dose response, counter-screen for LGR2 antagonist project, cell-based, plate reader, cherry pick (AID 743444; call rule not given here); conditions: MC4R-expressing cells, antagonist mode; series mostly up to 35 µM

Measured: outcome

C[C@H](NC(=O)C[C@@H]1CC[C@@H]2[C@H](COC[C@@H](O)CN2C(=O)Nc2cccc(F)c2)O1)c1ccccc1
inactive: [1] | [2] | [3] | [4]

COc1ccc(S(=O)(=O)Nc2ccc3c(c2)C(=O)N([C@H](C)CO)C[C@H](C)[C@H](CN(C)C(=O)Nc2ccccc2)O3)cc1
inactive: [1] | [2] | [3] | [4]

CC(C)NC(=O)N1CC[C@@H]2[C@@H](CO)N(C)c3ccc(-c4cccc(F)c4)cc3[C@@H]21
inactive: [1] | [2] | [3] | [4]

Cc1ccc(NC(=O)[C@H](C)NC(=O)C2CCN(C(=O)[C@@H](N)CC(C)C)CC2)cc1
inactive: [1] | [2] | [3] | [4]

COc1ccccc1C(=O)N1C[C@H]2[C@@H](c3ccccc31)[C@@H](CO)N2C(=O)Cc1ccccc1
inactive: [1] | [2] | [3] | [4]

CCS(=O)(=O)NCC[C@H]1CC[C@H](NS(=O)(=O)c2cccc(F)c2)[C@H](CO)O1
inactive: [1] | [2] | [3] | [4]

CC(C)NC(=O)NCC[C@H]1CC[C@H](NC(=O)CN(C)C)[C@H](CO)O1
inactive: [1] | [2] | [3] | [4]

C[C@H]1CN([C@@H](C)CO)C(=O)c2cc(NS(=O)(=O)c3ccc(F)cc3)ccc2O[C@@H]1CN(C)S(=O)(=O)c1ccccc1
inactive: [1] | [2] | [3] | [4]

C[C@H](NC(=O)C[C@@H]1C=C[C@H](NC(=O)CN2CCOCC2)[C@@H](CO)O1)c1ccccc1
inactive: [1] | [2] | [3] | [4]

COc1ccc(N2CCN(C(=O)CSc3ncnc4c3cnn4-c3ccc(OC)cc3)CC2)cc1
inactive: [1] | [2] | [3] | [4]

Cc1cccc(C)c1NC(=O)C(C)N1CCCC1 (stereo not given)
inactive: [1] | [2] | [3] | [4]

COc1ccccc1C(=O)Nc1ccc2c(c1)C(=O)N(C)C[C@@H](OC)[C@H](C)CN(C)[C@@H](C)CO2
inactive: [1] | [2] | [3] | [4]

CCCN(C)C[C@@H]1OCCCC[C@H](C)Oc2ccc(NS(=O)(=O)c3ccc(C)cc3)cc2C(=O)N([C@H](C)CO)C[C@@H]1C
inactive: [1] | [2] | [3] | [4]

CO[C@H](CN(C)Cc1cc(F)ccc1F)[C@@H](C)CN([C@@H](C)CO)S(=O)(=O)c1ccc(F)cc1
inactive: [1] | [2] | [3] | [4]

C[C@@H]1CN([C@@H](C)CO)C(=O)c2cc(NC(=O)Nc3ccc(F)cc3)ccc2O[C@@H](C)CCCCO[C@H]1CN(C)S(=O)(=O)c1ccccc1
inactive: [1] | [2] | [3] | [4]

C[C@H](CO)N1C[C@H](C)[C@@H](CN(C)S(C)(=O)=O)Oc2cc(C#Cc3ccccc3)ccc2S1(=O)=O
inactive: [1] | [2] | [3] | [4]

CCOc1cc(/C=N/NC(=O)CCCC(=O)NC2CCCCC2)ccc1O
inactive: [1] | [2] | [3] | [4]

CCC(=O)N1[C@@H]2Cn3c(ccc(C4=CCCCC4)c3=O)[C@H]1[C@@H](C(=O)N[C@H](C)c1ccccc1)[C@@H]2CO
inactive: [1] | [2] | [3] | [4]

C[C@H]1CN([C@@H](C)CO)C(=O)c2cccc(N(C)C)c2O[C@@H]1CN(C)C(=O)Nc1cccc2ccccc12
inactive: [1] | [2] | [3] | [4]

CO[C@H](CN(C)Cc1ccc2c(c1)OCO2)[C@@H](C)CN(C(=O)c1ccccc1)[C@@H](C)CO
inactive: [1] | [2] | [3] | [4]

CNC[C@@H]1OCCCC[C@H](C)Oc2ccc(NC(=O)NC(C)C)cc2C(=O)N([C@H](C)CO)C[C@H]1C
inactive: [1] | [2] | [3] | [4]

CC(C)(C)NC(=O)CSc1ncnc2c1cnn2-c1ccccc1
inactive: [1] | [2] | [3] | [4]

C/C=C/c1cnc2c(c1)C(=O)N([C@H](C)CO)C[C@@H](C)[C@@H](CN(C)C(=O)C1CCCCC1)O2
inactive: [1] | [2] | [3] | [4]

CNC[C@H]1Oc2ccc(NC(=O)Cc3cn(C)c4ccccc34)cc2CC(=O)N([C@@H](C)CO)C[C@H]1C
inactive: [1] | [2] | [3] | [4]

Cc1ccc(S(=O)(=O)N2C[C@@H](O)COC[C@H]3O[C@H](CC(=O)NCc4ccc5c(c4)OCO5)CC[C@@H]32)cc1
inactive: [1] | [2] | [3] | [4]

CO[C@H]1CN(C)C(=O)c2cc(NC(=O)c3ccccc3F)ccc2OC[C@H](C)N(CC2CCOCC2)C[C@H]1C
inactive: [1] | [2] | [3] | [4]

O=C(CSc1ncnc2c1cnn2-c1ccccc1Cl)N1CCN(C(=O)c2ccco2)CC1
inactive: [1] | [2] | [3] | [4]

CC(C)NC(=O)Nc1cccc2c1O[C@@H](CN(C)C(=O)Nc1ccccc1)[C@@H](C)CN([C@@H](C)CO)C2=O
inactive: [1] | [2] | [3] | [4]

C[C@H](O)C#Cc1cnc2c(c1)C(=O)N([C@@H](C)CO)C[C@@H](C)[C@@H](CN(C)C(=O)Cc1ccncc1)O2
inactive: [1] | [2] | [3] | [4]

CNC(=O)C[C@H]1CC[C@H]2[C@H](COc3ccc(NC(=O)Nc4ccccc4)cc3C(=O)N2C)O1
inactive: [1] | [2] | [3] | [4]

CC(C)NC(=O)Nc1ccc2c(c1)C(=O)N([C@H](C)CO)C[C@@H](C)[C@H](CN(C)C(=O)Nc1ccccc1)OCCCC[C@@H](C)O2
inactive: [1] | [2] | [3] | [4]

CCC(=O)Nc1ccc2c(c1)C(=O)N(C)C[C@@H](OC)[C@H](C)CN[C@@H](C)CO2
inactive: [1] | [2] | [3] | [4]

CCCNC(=O)N(C)C[C@@H]1Oc2ncc(C#CCc3ccccc3)cc2C(=O)N([C@@H](C)CO)C[C@@H]1C
inactive: [1] | [2] | [3] | [4]

CC(C)NC(=O)Nc1ccc2c(c1)C(=O)N([C@@H](C)CO)C[C@@H](C)[C@@H](CN(C)C(=O)c1ccncc1)OCCCC[C@@H](C)O2
inactive: [1] | [2] | [3] | [4]

C[C@@H]1CN([C@@H](C)CO)C(=O)c2cc(NS(=O)(=O)c3cn(C)cn3)ccc2O[C@@H](C)CCCCO[C@@H]1CN(C)Cc1ccc(C(F)(F)F)cc1
inactive: [1] | [3]

O=C(Cc1ccccc1)N[C@H]1C=C[C@@H](CC(=O)N2CCOCC2)O[C@@H]1CO
inactive: [1] | [3] | [4]

C[C@@H]1CCCCO[C@H](CN(C)C(=O)CCCN(C)C)[C@@H](C)CN([C@H](C)CO)C(=O)c2cc(NC(=O)Cc3ccccc3)ccc2O1
inactive: [1] | [3] | [4]

C[C@H]1CN([C@@H](C)CO)C(=O)c2cc(NC(=O)Nc3ccc(F)cc3)ccc2O[C@@H]1CN(C)S(C)(=O)=O
inactive: [1] | [3]

O=C(N[C@H]1CC[C@H](CCn2cc(-c3ccccn3)nn2)O[C@H]1CO)c1ccc(F)cc1
inactive: [1] | [3]

COCC(=O)NC[C@H]1N[C@H](CO)[C@H]1c1ccc(C2=CCCC2)cc1
inactive: [1] | [3] | [4]

COC(=O)C1=C(C)N(Cc2ccc(Br)cc2)C(=S)NC1c1ccc(F)cc1 (stereo not given)
inactive: [1] | [3]

Cc1cccc(C)c1NC(=O)C1CCCN1C(=O)NCc1ccccc1 (stereo not given)
inactive: [1] | [3] | [4]

O=C(CSc1ncnc2c1cnn2-c1ccccc1)Nc1ccc2c(c1)OCO2
inactive: [1] | [2] | [4]

CO[C@H]1CN(C)C(=O)c2cc(NC(=O)C3CC3)ccc2OC[C@@H](C)N(Cc2cncnc2)C[C@H]1C
inactive: [1] | [3] | [4]

Cc1ccc(CSc2ncnc3c2cnn3-c2ccc(C)cc2)cc1
inactive: [1] | [3]

C[C@@H]1CN([C@H](C)CO)C(=O)c2cc(NC(=O)Nc3cccc4ccccc34)ccc2O[C@@H]1CN(C)C(=O)Nc1ccccc1
inactive: [1] | [2] | [3] | [5] | [6] | [7]

Cc1ccccc1NC(=O)C(=O)NCCCN1CCCC1=O
inactive: [1] | [3] | [4]

CC(C)NC(=O)Nc1ccc2c(c1)C(=O)N([C@@H](C)CO)C[C@@H](C)[C@@H](CN(C)C(=O)NC(C)C)OCCCC[C@@H](C)O2
inactive: [1] | [3] | [4]

C[C@H](CO)N1C[C@H](C)[C@@H](CN(C)CC2CCOCC2)Oc2ncc(C#Cc3ccc(F)cc3)cc2C1=O
inactive: [1] | [3] | [4]

COc1ccc(NC(=O)N(C)C[C@@H]2OCCCC[C@@H](C)Oc3ccc(NC(=O)Nc4ccc5c(c4)OCO5)cc3C(=O)N([C@@H](C)CO)C[C@H]2C)cc1
inactive: [1] | [3] | [4]

C[C@H](CO)N1C[C@H](C)[C@H](CN(C)Cc2ccccc2)OCCCC[C@H](C)Oc2ccc(NS(=O)(=O)c3cccs3)cc2C1=O
inactive: [1] | [3] | [4]
